Experimental data from PubChem BioAssay (EPA / NIEHS).
“And” between values parts separate entries of the source, which are not always exact repeats. Equal entries are not always repeated. Results filed as inconclusive are left out. The source holds several records for some structures; these can differ, active in one and inactive in another. The source made the active and inactive calls. Rule for the calls, unless noted: active = hit-call score of the fitted dose curve at least 0.9, where 1 is the maximum; inactive = score below 0.9.

Tests used:
[1] = CCTE_Shafer_MEA_dev_AB: CCTE's Alamar Blue Assay for Cytotoxicity in the Neural Network Formation Assay, Shafer Lab (AID 2284083; active = hit-call score of the fitted dose curve at least 0.9, where 1 is the maximum;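 note: twelve days of exposure from plating with re-dosing on DIV 5 and 9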)
Method in brief: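 Fluorescent resazurin reduction serves as the viability read-out, with DMSO as negative control and baseline. Cells were primary rat cortical neurons grown on MEA plates and dosed from day 0 to day 12, treatment renewed on DIV 5 and 9.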

[2] = CCTE_Shafer_MEA_dev_mutual_information_norm: CCTE's Neural Network Formation Assay for Mutual Information Normalization, Shafer Lab (AID 2284091);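 for AC50: mutual information between electrodes summarised as area under curve across four recording days; potency is for a decrease in mutual information relative to DMSO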
Method in brief: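 Rat cortical cultures, 48-well MEA, continuous exposure DIV 0–12 with full media/compound change DIV 5 and 9. Readout: inter-electrode mutual information, AxIS adaptive spike detection; AUC across DIV 5/7/9/12 recordings; DMSO baseline, negative fitting direction.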

[3] = CCTE_Shafer_MEA_dev_correlation_coefficient_mean: CCTE's Neural Network Formation Assay for Mean Correlation Coefficient, Shafer Lab (AID 2284093);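 for AC50: well mean pairwise spike train correlation integrated as AUC over recording days 5 to 12; potency fitted for loss of correlation relative to DMSO vehicle wells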
Method in brief: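 Read-out: well-mean correlation coefficient of spike trains between electrode pairs, collapsed over four recording days as trapezoidal area-under-the-curve. Developing rat cortical neuron networks grown on MEAs received test chemical continuously from plating.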

[4] = CCTE_Shafer_MEA_acute_AB: CCTE's Alamar Blue Assay for Cytotoxicity in the Neural Acute Assay, Shafer Lab (AID 2284069; active = hit-call score of the fitted dose curve at least 0.9, where 1 is the maximum;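 note: active compounds lower the viability signal compared with DMSO wells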)
Method in brief: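 Metabolic activity in chemically exposed rat cortical neurons (MEA cultures, day 13/15 post-plating) measured via CellTiter Blue resazurin reduction, 544/590 nm fluorescence; fitted relative to DMSO, with signal loss indicating reduced viability.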

[5] = CCTE_Shafer_MEA_acute_LDH: CCTE's Lactate Dehydrogenase Assay for Cytotoxicity in the Neural Acute Assay, Shafer Lab (AID 2284086; active = hit-call score of the fitted dose curve at least 0.9, where 1 is the maximum;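 note: active means LDH release rises above DMSO vehicle level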)
Method in brief: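 Primary rat cortical neurons on 48-well MEA plates, treated on day 13 or 15 post-plating. After the 40-min recording with compound, medium LDH release was read by absorbance at 490 nm. Gain of signal was fitted against DMSO negative control.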

[6] = TAMU_PeakParms_SingleDonor1434_Chronotropy: Texas A&M University (TAMU) 1.5-hr Human Induced Pluripotent Stem Cell (iPSC)-derived Cardiomyocytes Calcium (Ca+2) Flux Assay for Cardiotoxicity: Chronotropy (changes in peak frequency) (AID 2284217); settings: actives raise or lower the signal
Method in brief: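 Beat frequency of single-donor iPSC cardiomyocytes was recorded through a calcium-sensitive dye 1.5 hours after exposure to four concentrations up to 100 uM. An EC05 point of departure was derived.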

[7] = CCTE_Mundy_HCI_Cortical_Synap_Neur_Matur_NeuriteSpotCountPerNeuriteLength: CCTE's Synaptogenesis and Neurite Maturation Assay in rat cortical cells for Neurite Spot Count per Neurite Length, Mundy Lab (AID 2284210)
Method in brief: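 Rat primary cortical cultures, glia arrested with AraC at DIV 5, were dosed with media change at DIV 7 and fixed at DIV 12. Synaptophysin puncta per MAP2-labelled neurite length were quantified by high-content imaging versus DMSO.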

[8] = CCTE_Mundy_HCI_Cortical_Synap_Neur_Matur_BPCount: CCTE's Synaptogenesis and Neurite Maturation Assay in rat cortical cells for Branch Point Count, Mundy Lab (AID 2284211)
Method in brief: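 Branch point number is quantified by automated imaging of fluorescently labelled neurites and synapses in rat primary cortical neurons exposed from DIV 7 to DIV 12. Activity is analysed relative to DMSO negative control.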

[9] = CCTE_Mundy_HCI_Cortical_NOG_NeuriteCount: CCTE's Neurite Outgrowth Assay in rat cortical cells for Neurite Count, Mundy Lab (AID 2284212);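 note: cells fixed about two days after chemical exposure began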
Method in brief: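 Neurite number per cell from high-content imaging of betaIII-tubulin immunostaining, with Hoechst nuclear counterstain.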

[10] = CCTE_Mundy_HCI_Cortical_NOG_NeuriteLength: CCTE's Neurite Outgrowth Assay in rat cortical cells for Neurite Length, Mundy Lab (AID 2284213);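 for AC50: neurites imaged about 48 to 50 h after chemical exposure began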
Method in brief: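 Neurite length was read by high-content imaging of βIII-tubulin-labelled neurites in rat primary cortical cultures. Activity was fitted relative to DMSO.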

[11] = CCTE_Mundy_HCI_Cortical_Synap_Neur_Matur_NeuriteLength: CCTE's Synaptogenesis and Neurite Maturation Assay in rat cortical cells for Neurite Length, Mundy Lab (AID 2284214)
Method in brief: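 Rat primary cortical cells were plated, treated with AraC at DIV 5 to arrest glial growth, then chemical-dosed with media change at DIV 7 through DIV 12. Fixed cells stained for MAP2, synaptophysin and Hoechst; neurite length quantified by high-content imaging.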

[12] = CCTE_Mundy_HCI_Cortical_Synap_Neur_Matur_NeuriteSpotCountPerNeuron: CCTE's Synaptogenesis and Neurite Maturation Assay in rat cortical cells for Neurite Spot Count per Neuron Count, Mundy Lab (AID 2284215)
Method in brief: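 Developing rat cortical neurons, with glia suppressed by AraC, are exposed to chemicals from DIV 7 to DIV 12. Automated fluorescence imaging of MAP2-labelled neurites and synaptophysin puncta yields a count per neuron, normalised against DMSO wells.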

[13] = CCTE_Mundy_HCI_Cortical_Synap_Neur_Matur_SynapseCount: CCTE's Synaptogenesis and Neurite Maturation Assay in rat cortical cells for Synapse Count, Mundy Lab (AID 2284218)
Method in brief: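 Rat primary cortical cells in 96-well plates received AraC at DIV 5 and were dosed with chemicals at DIV 7 with media change, through DIV 12 (288.33 h). Synapses per neuron counted by high-content imaging of MAP2/synaptophysin/Hoechst staining, versus DMSO baseline.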

[14] = CCTE_Mundy_HCI_hN2_NOG_NeuriteCount: CCTE's Neurite Outgrowth Assay in human hN2 cells for Neurite Count, Mundy Lab (AID 2284219; active = hit-call score of the fitted dose curve at least 0.9, where 1 is the maximum)
Method in brief: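 In this morphology assay, hNP1-derived neurons received test chemical 2 h post-plating and were fixed two days later in warm paraformaldehyde/sucrose containing Hoechst 33342. Neurites, labelled by rabbit anti-βIII-tubulin (1:800) and Alexa Fluor-488 (1:500), were counted automatically.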

[15] = IUF_NPC1b_proliferation_BrdU_72hr: Leibniz Research Institute for Environmental Medicine (IUF) 72-hour Neural Progenitor Cell Bromodeoxyuridine (BrdU) Proliferation Assay (NPC1b) (AID 2284207)
Method in brief: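 hNPC spheres (primary, GW 16-19 fetal cortex), single sphere/well, EGF+FGF medium; 72 h compound, no renewal; BrdU pulse last 16 h; luminescent ELISA; activity vs DMSO baseline; growth-factor withdrawal as positive control.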

[16] = IUF_NPC1a_proliferation_area_72hr: Leibniz Research Institute for Environmental Medicine (IUF) 72-hour Neural Progenitor Cell Proliferation Area Assay (NPC1a) (AID 2284208)
Method in brief: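 Measured in 3D suspension: each well held one primary hNPC sphere grown with EGF and FGF at pH 7.2-7.6. Compound stayed on for 72 h, then area was imaged; spheres lacking growth factors defined reduced proliferation.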

[17] = IUF_NPC1_viability_72hr: Viability Assessment at 72 hours in the Leibniz Research Institute for Environmental Medicine (IUF) Neural Progenitor Cell Proliferation Assay (NPC1) (AID 2284209)
Method in brief: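 Human fetal-cortex neural progenitor spheres (0.25–0.35 mm, one per well) grown in EGF/FGF proliferation medium at 37C, pH 7.2-7.6, exposed 72 h without renewal; viability read as alamar blue resazurin-to-resorufin fluorescence relative to DMSO.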

[18] = UKN5_HCS_SBAD2_neurite_outgrowth: University of Konstanz (UKN) Leist Lab Neurite Outgrowth Assay in human iPSC-derived immature Dorsal Root Ganglia Neurons (UKN5) (AID 2284070); settings: actives raise or lower the signal
Method in brief: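 Human iPSC-derived immature DRG neurons (SBAD2) on Matrigel with CHIR99021 (1.5 uM), SU5402 (5 uM), DAPT (5 uM); compounds added 1 h post-seeding for 24 h. Calcein-AM neurite area imaged; bidirectional fit vs DMSO.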

[19] = UKN2_HCS_IMR90_neural_migration: University of Konstanz (UKN) Leist Lab Neural Crest Cell Migration Assay in human induced IMR90 Pluripotent Stem Cells (UKN2) (AID 2284204); settings: actives raise or lower the signal
Method in brief: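 iPSC-derived IMR90 neural crest cells on PLO/laminin/fibronectin were seeded around silicone stoppers; after stopper removal, migration in N2-S medium with EGF and FGF ran 24 h before 24 h chemical exposure. Calcein-AM/Hoechst high-content imaging; bidirectional fit versus DMSO.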

[20] = UKN4_HCS_LUHMES_neurite_outgrowth: University of Konstanz (UKN) Leist Lab Neurite Outgrowth Assay in human LUHMES cells (UKN4) (AID 2284206); settings: actives raise or lower the signal
Method in brief: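 LUHMES neuronal precursors differentiated 2 days, replated without cAMP/GDNF, then exposed to chemicals for 24 h. Neurite area imaged by high-content microscopy after calcein-AM staining; Hoechst H-33342 marks viability. Bidirectional fit versus DMSO.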

Measured: AC50

CCOc1ccc2[nH]cc(C(=O)NCc3ccccc3)c(=O)c2n1
inactive: [1] | [2] | [3]

CCc1ccc(O)c(C(C)(C)C)c1
inactive: [4] | [5]

OCCC(F)(F)C(F)(F)C(F)(F)C(F)(F)F
inactive: [2]
active: [3] 3.75 µM

NCC(F)(F)C(F)(F)C(F)(F)C(F)(F)F
inactive: [1] | [2] | [3]

C=CCc1cc(S(=O)(=O)c2ccc(O)c(CC=C)c2)ccc1O
inactive: [4] | [5]

Cc1ncc([C@@H](CCCCCCc2ccc3c(n2)NCCC3)CC(=O)O)cn1
inactive: [4]

Cn1c(=O)c2[nH]cnc2n(C)c1=O
inactive: [4] | [5]

CC(C)C(=O)Nc1ccc([N+](=O)[O-])c(C(F)(F)F)c1
inactive: [5] | [6]

COc1cc(C(C)C)c2c(c1)S(=O)(=O)N(COc1cc(=O)n3cccc(OCCN4CCCCC4)c3n1)C2=O
inactive: [4]

CCCCCCCC/C=C\CCCCCCCC(=O)OC[C@@H](O)[C@H]1OC[C@H](O)[C@H]1O
inactive: [4]

OC[C@H]1O[C@@](CO)(O[C@H]2O[C@H](CO)[C@@H](O)[C@H](O)[C@H]2O)[C@@H](O)[C@@H]1O
inactive: [6]

OC(Cn1cncn1)(Cn1cncn1)c1ccc(F)cc1F
inactive: [1] | [2] | [3] | [7] | [8] | [9] | [10] | [11] | [12] | [13] | [14]

CC[C@H](C)C(=O)O[C@H]1C[C@H](O)C=C2C=C[C@H](C)[C@H](CC[C@@H](O)C[C@@H](O)CC(=O)O)[C@H]21
active: [1] 2.43 µM | [2] 1.97 µM | [3] 4.32 µM
inactive: [4]

COc1cc2c(c(OC)c1OC)-c1ccc(OC)c(=O)cc1[C@@H](NC(C)=O)CC2
inactive: [4] | [7] | [6]
active: [1] 0.0232 µM | [2] 0.0238 µM | [3] 0.0234 µM | [8] 0.0374 µM | [9] 17.2 nM | [10] 12.4 nM | [11] 0.0354 µM | [12] 0.0297 µM | [13] 0.0302 µM | [14] 0.00966 µM

C[C@]12C=CC(=O)C=C1CC[C@H]1[C@@H]3C[C@@H](O)[C@](O)(C(=O)CO)[C@@]3(C)C[C@H](O)[C@@]12F
active: [3] 0.202 µM | [7] 23.9 µM | [8] 2.18 µM | [9] 22700 nM | [10] 19700 nM | [11] 2.59 µM | [12] 3 µM | [13] 4.2 µM
inactive: [1] | [2]

Cn1cc[nH]c1=S
not listed: [4] | [5] | [6] | [14] | [18] | [19] | [20]
inactive: all other assays above

O=S(=O)(O)c1ccc(N=Nc2c(O)ccc3cc(S(=O)(=O)O)ccc23)cc1
inactive: [4] | [5]

NC(=O)N1c2ccccc2C=Cc2ccccc21
active: [20] 150 µM
not listed: [1] | [4] | [5] | [6] | [15] | [16] | [17]
inactive: all other assays above

c1ccc2cc3ccccc3cc2c1
inactive: [5] | [2] | [3] | [7] | [8] | [9] | [10] | [11] | [12] | [13]
active: [6] 20.2 µM

CCCC(CCC)C(=O)O
active: [18] 5000 µM | [20] 7760 µM | [15] 1040 µM | [17] 2090 µM
not listed: [4] | [5] | [16]
inactive: all other assays above

c1ccc2c(c1)-c1cccc3c1c-2cc1ccccc13
inactive: [1] | [3]
active: [2] 1.35 µM | [6] 4.53 µM

Nc1ccn([C@@H]2O[C@H](CO)[C@@H](O)[C@@H]2O)c(=O)n1
inactive: [19] | [20] | [15] | [7] | [8] | [11] | [12] | [13]
active: [18] 1.2 µM | [1] 18.5 µM and 1.67 µM | [2] 89.3 nM and 97.6 nM | [3] 89.9 nM and 112 nM | [16] 0.109 µM | [17] 0.191 µM | [7] 23.2 µM | [8] 7.42 µM | [9] 9.69 µM and 4.75 µM | [10] 9.08 µM and 3.77 µM | [11] 11.9 µM | [12] 12.4 µM | [13] 12.4 µM

OC(O)(C(F)C(O)(O)C(F)(F)F)C(F)(F)F
inactive: [1] | [2] | [3]
active: [3] 2.98 µM

OC(CCl)CCl
inactive: [4] | [5]

CCCc1ccccc1
inactive: [4] | [5]

CCN(CC)C(=S)SSC(=S)N(CC)CC
active: [1] 146 nM and 58.6 nM | [2] 94.3 nM and 37.8 nM | [3] 110 nM and 63.3 nM | [6] 8.82 µM

NNC(=O)c1ccncc1
inactive: [1] | [2] | [3] | [7] | [8] | [9] | [10] | [11] | [12] | [13] | [14]

COCc1nnc(-c2ccc[n+]([O-])c2)n1-c1c(Cl)c(Cl)cc2[nH]c(=O)c(=O)[nH]c12
inactive: [4] | [5]

c1ccc(C(O[C@@H]2CCCN(CCc3ccc4c(c3)OCO4)C2)c2ccccc2)cc1
inactive: [4] | [5]

O=C(Cl)C(F)(F)C(F)(F)C(F)(F)C(=O)Cl
inactive: [1] | [2] | [3]

FC(F)(F)COC(OCC(F)(F)F)OCC(F)(F)F
inactive: [2] | [3]

CCCCC(CC)C(=O)OCCOCCOCCOC(=O)C(CC)CCCC (stereo not given)
inactive: [5]

OCc1ccccc1
inactive: [5]

FC(F)(F)C(F)(F)C(F)(F)C(F)(F)C(F)(F)C(F)(F)I
inactive: [2] | [3]
